# A selection: hits, their analogues and other compounds. The true share with any hit is near 2.5%.
# YB-1 expr inh = inhibitors of YB-1 gene expression, primary screen, cell-based, fluorescence; delta delta Cp (YB-1 minus CDIP) (test concentration not listed); U2OS, qRT-PCR YB-1 vs CDIP delta delta Cp, 16 h; stronger effect = higher value; zero = DMSO, each unit about twofold; actives 0.37% (n = 30,000);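 active means delta delta Cp rounded down to an integer at or above 3, about 3 SD of DMSO wells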;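 further: higher means less YB-1 transcript or more CDIP transcript relative to DMSO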
# BJeLR viability = BJeLR cell viability loss, primary screen, luminescence, CellTiterGlo ATP; actives 0.64% (n = 30,000); viability loss activity score, % (no concentration beside the values); AID 2275, 2010; BJeLR fibroblasts viability, 48 h; HRASV12, hTERT and SV40 LT/ST transformed; in the data active means viability loss activity score above about 50%; inconclusive means no clear call, values can overlap the other calls; inactive means below about 35%;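 further: higher score means fewer live cells and less ATP luminescence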
# MITF inhib = inhibitors of MITF, primary screen, MITF inhibitor project, cell-based, luminescence. TRPM1 promoter luciferase, 24 h. inhibition, % (concentration not given with the values). actives 0.28% (n = 37,000). AID 2240, 2010; in the data active means inhibition above about 85%; inconclusive means no clear call, values can overlap the other calls; inactive means below about 68%;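 further: human melanocyte line stably carrying TRPM1 promoter luciferase reporter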
# ROS inducer = ROS inducers in U2OS cancer cells, primary screen, cell-based, H2DCF-DA fluorescence; U2OS ROS induction; AID 624156, 2012; actives 2% (n = 46,000); ROS induction (% of piperlongumine), % at 10 µM; in the data active means ROS induction above about 79%, passing the limit was not always enough; inconclusive means no clear call, values can overlap the other calls;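 further: 0% = DMSO vehicle median and 100% = reference compound median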
# * = called active by the depositor; ? = inconclusive; . = not tested or not shown.
SMILES,YB-1 expr inh,BJeLR viability,MITF inhib,ROS inducer
CCN(CC)C(=O)CSc1c2c(nc3ccc(Cl)cc13)CCCC2,.,12.9,.,.
Fc1ccc(CN(C(=S)Nc2ccccc2F)C2CCCCC2)cc1,.,4.3,.,-6.8
CC(C)n1c(/C=C/[C@H](O)C[C@H](O)CC(=O)O)c(-c2ccc(F)cc2)c2ccccc21,0.883,56.3*,-1.8,-10.2
C/C=C(/C)C(=O)O[C@H]1C=C(CO)C(=O)[C@H](OC(=O)/C(C)=C/CO)[C@H]1C(C)C,0.0916,81.1*,106.2*,87.0*
COc1ccc2c(Sc3ccccc3)c(C(=O)NC3CCCC3)[nH]c2c1,.,-2.6,.,-8.2
COc1ccc(NC(=O)NCC(C)CSc2ccc(Cl)cc2)c(OC)c1 (stereo not given),.,1.6,.,-4.9
O=[N+]([O-])c1ccc(N2CCN(S(=O)(=O)c3ccc(Cl)s3)CC2)cc1NCc1ccco1,.,.,-9.3,35.6
CCC(=O)Oc1ccc(/C=C/c2ccccc2)cc1OC,.,-3.1,.,-2.8
O=C(Nc1ccc(S(=O)(=O)N2CCCC2)cc1)c1ccc(COc2ccc3c(c2)CCC3)cc1,.,5.5,.,87.4*
CCC1CN2CCc3cc(OC)c(OC)cc3[C@@H]2C[C@@H]1C[C@H]1NCCc2cc(OC)c(OC)cc21 (stereo not given in full),.,85.9*,.,-5.3
O=C(c1ccco1)N1N=C2c3ccccc3CCC2C1c1ccc(F)cc1 (stereo not given),-0.013,-2.9,39.7,85.0*
CCOC(=O)C(C)Sc1ncnc2c1nnn2-c1ccc(OC)cc1 (stereo not given),.,5.0,.,179.0*
COc1ccccc1OCCCSc1nc(-c2ccccc2)cc(=O)[nH]1,.,.,-0.5,125.9*
COC(=O)Nc1nc2ccc(-c3n[nH]c(=O)c4ccccc34)cc2[nH]1,0.153,16.7,-8.2,2.3
CCNC(=S)N1N=C2c3ccccc3CCC2C1c1ccc(F)cc1 (stereo not given),0.343,30.6,5.7,101.1*
COc1ccc(CN(C(=O)c2cccc(Cl)c2)C2CCS(=O)(=O)C2)cc1OC (stereo not given),.,-2.2,.,.
Cc1ccc(S(=O)(=O)N[C@@H](Cc2ccccc2)C(=O)CCl)cc1,0.842,25.1,83.1,78.6*
CCC(C)[C@H]1C(=O)O[C@H](C(C)C)C(=O)N(C)[C@@H](C(C)C)C(=O)O[C@H](C(C)C)C(=O)N(C)[C@@H](C(C)C)C(=O)O[C@H](CC(C)C)C(=O)N1C (stereo not given in full),0.709,79.2*,77.9,-3.6
CCSc1ncnc2c1c(-c1ccccc1)cn2-c1cccc(F)c1,.,10.2,.,.
O=C(Cn1c(-c2cccs2)cc2ccccc21)NC1CCCCC1,.,-0.6,.,115.1*
C[C@@H]1CCCCO[C@H](CN(C)C(=O)Nc2ccccc2)[C@@H](C)CN([C@H](C)CO)C(=O)c2cc(NC(=O)CCC(F)(F)F)ccc2O1,-0.00456,.,-6.6,19.4
CCOC(=O)c1c(C(C)(C)C)oc2ccc(OCC(=O)OC)cc12,-0.368,-2.7,-17.1,59.6
COc1ccc(NC(=O)COc2ccccc2[N+](=O)[O-])cc1Cl,.,.,-56.2,-3.0
O=C1O[C@@H](c2ccccc2)[C@@H](c2ccccc2)N2[C@@H](c3ccccc3OCCO)[C@]3(C(=O)Nc4ccccc43)[C@@H](C(=O)N3CCN(c4ncccn4)CC3)[C@H]12,0.329,.,.,121.8*
CCCCc1ccc2nc(NC(=O)OC)[nH]c2c1,0.104,66.5*,19.8,10.2
SMILES,YB-1 expr inh,BJeLR viability,MITF inhib,ROS inducer
O=C1N(CCS(=O)(=O)c2ccccc2)Cc2ccccc2[C@@H]2OC(c3ccc(OCCCO)cc3)=N[C@]12CCS(=O)(=O)c1ccccc1,0.408,.,.,95.6*
CC1CCCN(S(=O)(=O)c2ccccc2)C1 (stereo not given),.,3.3,.,-8.2
CCOc1ccc(-c2cc(C(=O)NCC3COc4ccccc4O3)c3ccccc3n2)cc1 (stereo not given),.,-3.6,.,59.5
O=C1CC(c2ccco2)Cc2nc(NC3CC3)ncc21 (stereo not given),.,-0.5,.,.
CC(C)(C)c1ccc(S(=O)(=O)N2CCN(c3ccc([N+](=O)[O-])c(NCc4cccnc4)c3)CC2)cc1,.,.,28.0,98.4*
Cc1cc(C)c(S(=O)(=O)N2CCN(c3ccc([N+](=O)[O-])c(NCc4ccco4)c3)CC2)c(C)c1,.,.,-0.4,.
CC(C)n1c2ccccc2c2nnc(SCCCC(=O)c3ccc(F)cc3)nc21,.,6.5,.,7.3
COc1ccc([Si](C)(C)[C@@H]2[C@@H](CCO)O[C@]3(C(=O)N(Cc4ccc(NC(=O)[C@H](C)O)cc4)c4ccccc43)[C@H]2C)cc1,-0.283,.,.,90.8*
Cc1cc(Sc2nnc(/N=C/N(C)C)s2)c2ccccc2n1,.,53.7*,.,192.3*
C=C1CC[C@@H](O)[C@]2(C)C[C@H]3OC(=O)C(=C)[C@H]3CC12 (stereo not given in full),-0.479,-5.6,37.7,60.0
Oc1cccc(-c2nc3ccc4ccccc4c3c3c2CCCC3)c1,.,-5.7,.,-8.6
S=C(NCc1ccccc1)N1CCn2c(nc3ccccc32)C1,.,1.9,.,.
CC(=O)O[C@@H]1C=C[C@@]2(C)C(C[C@@H](OC(C)=O)[C@@]3(C)C4=CC(=O)O[C@@H](c5ccoc5)[C@]4(C)CCC23)C1(C)C (stereo not given in full),-0.452,34.3,91.4*,12.3
O=C(NCc1ccccc1)[C@@]1(CCS(=O)(=O)c2ccccc2)N=C(c2ccc(OCCCO)cc2)O[C@H]1c1ccccc1,-0.331,.,.,78.3*
CC(C)(C)NC(=O)c1ccc2c3c(onc13)-c1ccccc1C2=O,-0.493,2.1,29.8,245.1*
C=CCN1Cc2ccccc2[C@@H]2OC(c3ccc(OCCCO)cc3)=N[C@]2(CCS(=O)(=O)c2ccccc2)C1=O,0.249,.,.,51.0
C[C@@H]1CCCCO[C@@H](CN(C)C(=O)NC2CCCCC2)[C@@H](C)CN([C@H](C)CO)C(=O)c2cc(NC(=O)Nc3cccc4ccccc34)ccc2O1,-0.876,.,10.2,139.5*
O=C(CSc1nnc(Cc2cc(=O)[nH]c(=O)[nH]2)n1-c1ccc(Cl)cc1)N1CCCCC1,.,4.3,.,.
COc1cc(/C=N/NC(=O)CCCCCC(=O)O)c([N+](=O)[O-])cc1OC,0.108,.,.,-4.7
C/C(=C/C(=O)c1c(O)c2ccccc2n(C)c1=O)Nc1ccc(N)cc1,.,-3.2,.,.
CC(=O)N1CCc2cc(S(=O)(=O)NCCC(=O)N3CCc4ccccc43)ccc21,.,-6.8,.,.
CC(C(=O)O)c1ccc(C(=O)c2cccs2)cc1 (stereo not given),6.85*,-5.6,2.8,-19.1
